Data published in PubChem BioAssay (EPA / NIEHS).
The source made the active and inactive calls. The calls were made as follows: active = hit-call score of the fitted dose curve at least 0.9, where 1 is the maximum; inactive = score below 0.9.

Key:
Conditions in all cases: mRNA level, 48 h; actives raise or lower the signal
[1] = read-out: Lipoprotein lipase (LPL), LPL (gene 4023); experiment: LTEA_HepaRG_LPL: Life Technologies and Expression Analysis (LTEA) Assay for Lipoprotein lipase (LPL) using HepaRG (AID 2283515)
How it was run: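 Differentiated human HepaRG cells in serum-free induction medium were exposed in duplicate for 48 h to eight half-log concentrations (top 100 uM) in 0.5% DMSO. LPL mRNA was quantified by TaqMan qRT-PCR, normalized to ACTB, GAPDH and POLR2A.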

[2] = read-out: MicroRNA 122 (MIR122), gene 406906; experiment: LTEA_HepaRG_MIR122: Life Technologies and Expression Analysis (LTEA) Assay for MicroRNA 122 (MIR122) using HepaRG (AID 2283516); also: the transcript read is the microRNA miR-122
How it was run: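 HepaRG plated 48 h, switched to serum-free induction medium, then treated in duplicate for 48 h (100 uM top, half-log steps, 0.5% DMSO vehicle). RNA isolated, qRT-PCR performed, concentration-response fitted both directions relative to DMSO.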

[3] = read-out: matrix metalloproteinase-10 (MMP10), MMP10 (gene 4319); experiment: LTEA_HepaRG_MMP10: Life Technologies and Expression Analysis (LTEA) Assay for matrix metalloproteinase-10 (MMP10) using HepaRG (AID 2283517)
How it was run: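 HepaRG, collagen I, ~100,000 cells/well; serum-free induction medium; 48 h exposure, duplicate, 8-pt half-log to 100 uM, 0.5% DMSO. Readout: TaqMan qRT-PCR, normalized to ACTB/GAPDH/POLR2A; bidirectional fit vs DMSO.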

MYC, MYC (gene 4609) = experiment: LTEA_HepaRG_MYC: Life Technologies and Expression Analysis (LTEA) Assay for MYC using HepaRG (AID 2283518)
How it was run: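 Differentiated HepaRG cells exposed 48 h in serum-free induction medium to 8 concentrations (top 100 uM, half-log steps; 0.5% DMSO), duplicate. MYC mRNA measured by Fluidigm qRT-PCR, normalized to ACTB, GAPDH, POLR2A; bidirectional fit versus DMSO.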

[4] = read-out: matrix metalloproteinase-3 (MMP3), MMP3 (gene 4314); experiment: LTEA_HepaRG_MMP3: Life Technologies and Expression Analysis (LTEA) Assay for matrix metalloproteinase-3 (MMP3) using HepaRG (AID 2283519)
How it was run: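 Differentiated human HepaRG cells, plated 48 h on collagen I, were exposed in duplicate for 48 h in serum-free induction medium to eight half-log concentrations up to 100 uM in 0.5% DMSO. MMP3 mRNA was quantified by TaqMan qRT-PCR, normalised to ACTB, GAPDH and POLR2A.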

[5] = read-out: Paternally Expressed 10 (PEG10), PEG10 (gene 23089); experiment: LTEA_HepaRG_PEG10: Life Technologies and Expression Analysis (LTEA) Assay for Paternally Expressed 10 (PEG10) using HepaRG (AID 2283520)
How it was run: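 HepaRG, 48 h post-plating → serum-free induction medium → 48 h chemical exposure (duplicate, 8-pt, max 100 uM, half-log, 0.5% DMSO) → lysis in RLT → TaqMan qRT-PCR for PEG10, ACTB/GAPDH/POLR2A normalisation.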

[6] = read-out: Nuclear factor NF-kappa-B p105 subunit (Homo sapiens) (UniProt P19838); experiment: LTEA_HepaRG_NFKB1: Life Technologies and Expression Analysis (LTEA) Assay for Nuclear Factor Kappa B Subunit 1 (NFKB1) using HepaRG (AID 2283521)
How it was run: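 Differentiated human HepaRG cells in serum-free induction medium with 0.5% DMSO were exposed for 48 h to eight half-log concentrations, top 100 uM, in duplicate. NFKB1 mRNA measured by Fluidigm TaqMan qRT-PCR, normalised to ACTB, GAPDH and POLR2A; bidirectional fit versus DMSO.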

[7] = read-out: Protein phosphatase 2A (PPP2R4), PTPA (gene 5524); experiment: LTEA_HepaRG_PPP2R4: Life Technologies and Expression Analysis (LTEA) Assay for Protein phosphatase 2A (PPP2R4) using HepaRG (AID 2283522)
How it was run: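 Readout is PPP2R4 transcript level by microfluidic qRT-PCR after 48 h chemical treatment of human HepaRG liver cells. Concentrations spanned 100 uM downward in half-log steps; gain or loss of signal was fitted relative to DMSO.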

[8] = read-out: Phosphatase and tensin (PTEN), PTEN (gene 5728); experiment: LTEA_HepaRG_PTEN: Life Technologies and Expression Analysis (LTEA) Assay for Phosphatase and tensin (PTEN) using HepaRG (AID 2283523)
How it was run: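 Differentiated human HepaRG cells, plated 48 h then switched to serum-free induction medium, were exposed in duplicate for 48 h to eight half-log concentrations up to 100 uM in 0.5% DMSO. PTEN mRNA measured by TaqMan qRT-PCR, normalized to ACTB/GAPDH/POLR2A, bidirectional fit versus DMSO.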

[9] = read-out: solute carrier (SLC22A1), SLC22A1 (gene 6580); experiment: LTEA_HepaRG_SLC22A1: Life Technologies and Expression Analysis (LTEA) Assay for solute carrier (SLC22A1) using HepaRG (AID 2283524)
How it was run: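 Human HepaRG cells were plated 48 h, switched to serum-free induction medium, then exposed in duplicate for 48 h to 8-point half-log series from 100 uM in 0.5% DMSO. SLC22A1 mRNA measured by qRT-PCR, normalized to ACTB/GAPDH/POLR2A, fitted bidirectionally versus DMSO.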

[10] = read-out: Pyruvate Dehydrogenase Kinase 4 (PDK4), PDK4 (gene 5166); experiment: LTEA_HepaRG_PDK4: Life Technologies and Expression Analysis (LTEA) Assay for Pyruvate Dehydrogenase Kinase 4 (PDK4) using HepaRG (AID 2283525)
How it was run: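 Differentiated human HepaRG cells, pre-cultured 48 h, were exposed in duplicate for 48 h in serum-free induction medium to eight half-log concentrations up to 100 uM in 0.5% DMSO. PDK4 mRNA was quantified by qRT-PCR, normalized to ACTB, GAPDH and POLR2A, bidirectional fitting versus DMSO.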

[11] = read-out: Nuclear factor erythroid 2-related factor 2 (Homo sapiens) (UniProt Q16236); experiment: LTEA_HepaRG_NFE2L2: Life Technologies and Expression Analysis (LTEA) Assay for Nuclear factor erythroid 2-related factor 2 (NFE2L2) Transcription Factor using HepaRG (AID 2283527)
How it was run: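 Differentiated human HepaRG cells in serum-free induction medium were exposed for 48 h to eight concentrations (top 100 uM, half-log dilutions, 0.5% DMSO), in duplicate. NFE2L2 mRNA was quantified by TaqMan qRT-PCR, normalized to ACTB, GAPDH and POLR2A, with bidirectional fitting versus DMSO.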

[12] = read-out: succinate dehydrogenase complex iron sulfur subunit B (SDHB), SDHB (gene 6390); experiment: LTEA_HepaRG_SDHB: Life Technologies and Expression Analysis (LTEA) Assay for succinate dehydrogenase complex iron sulfur subunit B (SDHB) using HepaRG (AID 2283528)
How it was run: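 HepaRG cells (~100,000/well, plated 48 h) exposed in duplicate for 48 h in serum-free induction medium to 8-point half-log series from 100 uM in 0.5% DMSO; mRNA by qRT-PCR normalised to ACTB, GAPDH, POLR2A; bidirectional fit versus DMSO.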

[13] = read-out: Signal transducer and activator of transcription 3 (Homo sapiens) (UniProt P40763); experiment: LTEA_HepaRG_STAT3: Life Technologies and Expression Analysis (LTEA) Assay for Signal transducer and activator of transcription (STAT3) using HepaRG (AID 2283529)
How it was run: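 Differentiated human HepaRG cells in serum-free induction medium were exposed in duplicate for 48 h to eight half-log concentrations up to 100 uM in 0.5% DMSO. STAT3 mRNA was quantified by TaqMan qRT-PCR, normalized to ACTB, GAPDH and POLR2A, and fitted bidirectionally against DMSO.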

[14] = read-out: solute carrier (SLCO1B1), SLCO1B1 (gene 10599); experiment: LTEA_HepaRG_SLCO1B1: Life Technologies and Expression Analysis (LTEA) Assay for solute carrier (SLCO1B1) using HepaRG (AID 2283530)
How it was run: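 Differentiated human HepaRG cells were exposed for 48 h in serum-free induction medium to eight half-log concentrations, top 100 uM, in 0.5% DMSO. SLCO1B1 mRNA was measured by qRT-PCR, normalized to ACTB, GAPDH and POLR2A, and fitted bidirectionally against DMSO.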

[15] = read-out: Transforming Growth Factor (TGFA), TGFA (gene 7039); experiment: LTEA_HepaRG_TGFA: Life Technologies and Expression Analysis (LTEA) Assay for Transforming Growth Factor (TGFA) using HepaRG (AID 2283532)
How it was run: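 Differentiated human HepaRG cells, plated 48 h then switched to serum-free induction medium, were exposed in duplicate for 48 h to 8-point half-log series from 100 uM in 0.5% DMSO. TGFA mRNA measured by qRT-PCR, normalized to ACTB/GAPDH/POLR2A, bidirectional fit versus DMSO.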

[16] = read-out: Transforming Growth Factor (TGFB1), TGFB1 (gene 7040); experiment: LTEA_HepaRG_TGFB1: Life Technologies and Expression Analysis (LTEA) Assay for Transforming Growth Factor (TGFB1) Transporter using HepaRG (AID 2283533)
How it was run: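 Differentiated HepaRG cells exposed 48 hr in serum-free induction medium to eight half-log concentrations up to 100 uM (0.5% DMSO), duplicate; TGFB1 mRNA by TaqMan qRT-PCR normalised to ACTB, GAPDH, POLR2A; bidirectional fit against DMSO.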

TIMP1, TIMP1 (gene 7076) = experiment: LTEA_HepaRG_TIMP1: Life Technologies and Expression Analysis (LTEA) Assay for TIMP1 using HepaRG (AID 2283534);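 also: TaqMan qRT-PCR signal normalized to ACTB GAPDH and POLR2A housekeeping genes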
How it was run: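 Differentiated HepaRG cells exposed 48 h in serum-free induction medium, duplicates, eight half-log concentrations from 100 uM in 0.5% DMSO. TIMP1 mRNA by qRT-PCR normalized to ACTB, GAPDH, POLR2A; bidirectional fitting against DMSO.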

Measured: AC50

Nuclear factor erythroid 2-related factor 2 (Homo sapiens), sequence (Q16236 whole entry, looked up): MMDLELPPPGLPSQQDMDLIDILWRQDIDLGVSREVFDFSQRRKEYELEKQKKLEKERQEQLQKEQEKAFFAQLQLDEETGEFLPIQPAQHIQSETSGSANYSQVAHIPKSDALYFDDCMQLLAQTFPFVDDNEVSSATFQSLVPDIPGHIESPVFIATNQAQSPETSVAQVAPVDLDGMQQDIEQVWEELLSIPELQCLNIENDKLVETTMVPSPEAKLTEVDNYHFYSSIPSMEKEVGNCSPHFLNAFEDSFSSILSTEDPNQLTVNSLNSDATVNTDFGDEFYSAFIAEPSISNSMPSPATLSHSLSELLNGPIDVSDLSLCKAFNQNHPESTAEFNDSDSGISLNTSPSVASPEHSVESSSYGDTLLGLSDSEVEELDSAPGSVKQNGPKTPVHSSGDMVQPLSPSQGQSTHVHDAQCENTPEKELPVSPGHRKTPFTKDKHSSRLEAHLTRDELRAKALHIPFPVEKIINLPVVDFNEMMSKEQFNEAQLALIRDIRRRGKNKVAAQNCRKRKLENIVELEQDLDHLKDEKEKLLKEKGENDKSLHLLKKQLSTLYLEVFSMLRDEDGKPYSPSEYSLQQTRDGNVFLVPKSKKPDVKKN
Nuclear factor NF-kappa-B p105 subunit (Homo sapiens), sequence (P19838 whole entry, looked up): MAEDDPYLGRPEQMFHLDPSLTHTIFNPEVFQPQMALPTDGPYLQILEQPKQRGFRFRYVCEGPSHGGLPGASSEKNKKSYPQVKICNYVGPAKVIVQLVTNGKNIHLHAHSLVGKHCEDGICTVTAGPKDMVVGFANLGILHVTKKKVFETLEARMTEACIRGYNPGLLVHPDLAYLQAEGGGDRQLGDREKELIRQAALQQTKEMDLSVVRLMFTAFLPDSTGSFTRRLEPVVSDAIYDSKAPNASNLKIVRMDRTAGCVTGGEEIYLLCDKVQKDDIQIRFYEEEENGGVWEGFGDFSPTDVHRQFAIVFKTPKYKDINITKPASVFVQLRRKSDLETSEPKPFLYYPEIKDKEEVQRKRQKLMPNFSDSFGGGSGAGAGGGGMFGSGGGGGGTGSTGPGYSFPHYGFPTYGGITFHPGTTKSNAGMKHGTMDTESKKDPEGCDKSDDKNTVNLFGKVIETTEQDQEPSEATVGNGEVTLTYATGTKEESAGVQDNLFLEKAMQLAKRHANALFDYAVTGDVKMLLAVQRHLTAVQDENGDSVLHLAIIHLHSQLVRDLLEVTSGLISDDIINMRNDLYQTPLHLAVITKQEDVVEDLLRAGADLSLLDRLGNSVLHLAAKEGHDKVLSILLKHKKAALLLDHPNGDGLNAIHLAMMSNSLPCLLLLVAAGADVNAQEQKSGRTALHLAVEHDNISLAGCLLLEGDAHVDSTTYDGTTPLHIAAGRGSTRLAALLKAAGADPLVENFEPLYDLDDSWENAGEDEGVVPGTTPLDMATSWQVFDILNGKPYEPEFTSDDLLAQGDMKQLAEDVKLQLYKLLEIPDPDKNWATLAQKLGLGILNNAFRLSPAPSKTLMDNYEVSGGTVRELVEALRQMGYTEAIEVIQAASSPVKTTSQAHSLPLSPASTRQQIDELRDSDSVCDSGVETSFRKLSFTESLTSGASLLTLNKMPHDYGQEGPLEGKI
Signal transducer and activator of transcription 3 (Homo sapiens), sequence (P40763 whole entry, looked up): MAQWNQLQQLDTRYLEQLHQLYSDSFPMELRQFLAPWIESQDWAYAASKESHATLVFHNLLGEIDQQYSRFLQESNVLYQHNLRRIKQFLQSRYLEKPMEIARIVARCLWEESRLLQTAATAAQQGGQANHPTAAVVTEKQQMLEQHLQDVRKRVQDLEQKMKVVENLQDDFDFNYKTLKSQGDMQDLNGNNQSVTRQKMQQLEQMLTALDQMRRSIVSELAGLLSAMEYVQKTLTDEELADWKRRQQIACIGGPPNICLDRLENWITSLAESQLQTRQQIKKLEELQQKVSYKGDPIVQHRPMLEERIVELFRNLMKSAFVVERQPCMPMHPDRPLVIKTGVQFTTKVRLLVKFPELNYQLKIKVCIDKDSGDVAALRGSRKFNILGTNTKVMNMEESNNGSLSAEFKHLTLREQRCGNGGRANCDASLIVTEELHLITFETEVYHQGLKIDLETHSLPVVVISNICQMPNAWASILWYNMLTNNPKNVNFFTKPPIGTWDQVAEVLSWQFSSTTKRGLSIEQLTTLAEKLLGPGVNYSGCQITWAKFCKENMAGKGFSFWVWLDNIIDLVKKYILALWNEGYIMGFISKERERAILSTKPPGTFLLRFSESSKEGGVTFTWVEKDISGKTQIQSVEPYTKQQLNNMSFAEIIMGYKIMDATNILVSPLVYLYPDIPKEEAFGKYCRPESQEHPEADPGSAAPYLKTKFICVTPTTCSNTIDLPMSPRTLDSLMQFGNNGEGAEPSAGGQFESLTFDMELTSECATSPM

CCN(CC)C(=O)c1cc(S(=O)(=O)Cc2ccccc2)c(N2CCC(c3ccccc3)CC2)cc1N(CC)CCN(C)C
active: [1] 31.6 µM | [2] 30.5 µM | [3] 30.5 µM | [6] 28.1 µM | [8] 22.9 µM | [11] 29.1 µM | [14] 33.3 µM | [15] 27.9 µM
inactive: all other assays above
